From PubChem BioAssay AID1851 (National Center for Advancing Translational Sciences (NCATS), 2009)
Out of some 16,000 compounds screened, about 5,800 (36%) were called active. Roughly 23% stayed inconclusive and do not appear here. Some of the results follow. Unmarked numbers belong to inactive results. Calls come from the whole dose curve; as a rule, active = well fitted curve in the direction sought with a large enough effect; inconclusive = small, poorly fitted or top-dose-only effect, or effect the other way; inactive = no such curve, though single readings can be large or run the other way.

What follows are compounds tested against Cytochrome P450 2C19 (Homo sapiens) (UniProt P33261) (assay: Cytochrome panel assay with activity outcomes). Conditions: recombinant CYP, pro-luciferin dealkylation, luminescence, p450-cyp2c19; series mostly up to 57.1 µM.
Chain of Cytochrome P450 2C19 (Homo sapiens) (P33261 whole entry, looked up): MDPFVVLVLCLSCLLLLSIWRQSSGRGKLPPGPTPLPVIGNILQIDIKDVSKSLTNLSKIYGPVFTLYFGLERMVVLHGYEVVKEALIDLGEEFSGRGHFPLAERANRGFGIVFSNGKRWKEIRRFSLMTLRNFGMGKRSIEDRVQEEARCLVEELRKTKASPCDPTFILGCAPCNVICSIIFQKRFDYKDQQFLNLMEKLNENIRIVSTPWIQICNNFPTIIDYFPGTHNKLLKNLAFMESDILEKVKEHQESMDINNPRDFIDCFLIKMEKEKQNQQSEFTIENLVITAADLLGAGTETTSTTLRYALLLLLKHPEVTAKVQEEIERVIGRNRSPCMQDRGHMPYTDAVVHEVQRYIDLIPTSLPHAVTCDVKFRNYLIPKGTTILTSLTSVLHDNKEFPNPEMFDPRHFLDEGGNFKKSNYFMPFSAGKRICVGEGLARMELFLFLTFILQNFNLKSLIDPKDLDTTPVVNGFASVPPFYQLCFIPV
% is set by controls: 0 for no effect and ±100 for the full control effect.

SMILES | AC50 | activity, negative = inhibition
Oc1c(Br)cc(CN(Cc2cc(Br)c(O)c(Br)c2)C2CCCCC2)cc1Br | – | -5.38% [at 11.4 µM]
Cc1c(OC(=O)c2ccc([N+](=O)[O-])cc2)c2c(c[n+]1C)COC(C)(C)OC2 | inactive | –
CCNC(=O)c1c(NC(C)=O)sc2c1CCCC2 | inactive | –
CCC(=O)c1ccc(OCC(O)CN(CCc2ccccc2)Cc2ccccc2)cc1 (stereo not drawn) | 1.12 µM (active) | –
O=C(/C=C/c1ccccc1)NC(NC(=S)Nc1ccc(Cl)cc1)C(Cl)(Cl)Cl (stereo not drawn) | 3.55 µM (active) | –
CCOC(=O)C1=C(c2ccccc2)OC(N)=C(C#N)C1c1ccc(Cl)s1 (stereo not drawn) | 0.398 µM (active) | –
COc1ccccc1-c1cncnc1NCc1cccnc1 | 3.16 µM (active) | –
CN(C)CCC=C1c2ccccc2CCc2ccccc21 | inactive | –
Cn1cc(-c2nc3cnc(N4CCNCC4)nc3n(C)c2=O)c2ccccc21 | 10 µM (active) | –
O=C1C(C2=NC(C(=O)O)C3C(=O)N(c4ccc(Cl)cc4)C(=O)C23)=C(O)c2ccccc21 (stereo not drawn) | inactive | –
O=C1N=C(N2CCC(Cc3ccccc3)CC2)S/C1=C/c1cn[nH]c1-c1ccccc1 | 3.55 µM (active) | –
N#Cc1cccc(-c2nccc(NCc3cccs3)n2)c1 | 3.98 µM (active) | –
c1ccc(CNc2cc(-c3ccoc3)ncn2)cc1 | inactive | –
O=C1c2cccnc2C(=O)N1Cc1ccc(F)cc1 | 8.91 µM (active) | –
C/C(=N/NC(=O)c1cccs1)c1ccc(NC(=O)COc2ccc(Cl)cc2Cl)cc1 | 14.1 µM (active) | –
Cc1cc(C)c(S(=O)(=O)NCC2CCC(C(=O)NCc3ccc4c(c3)OCO4)CC2)c(C)c1 (stereo not drawn) | 6.31 µM (active) | –
Clc1ccccc1NN(Cc1ccccn1)c1ccccc1Cl | 3.98 µM (active) | –
COc1ccc2nc(SCC(=O)NN)cc(C)c2c1 | inactive | –
FC(F)(F)c1ccc(N2CCN(c3cc(-c4ccccc4)nc4ncnn34)CC2)nc1 | 3.55 µM (active) | –
CCS(=O)(=O)N1CCC(C(=O)NCc2ccccc2OC)CC1 | 39.8 µM (active) | –
CCn1c(CNC(=O)COc2ccc(C(C)C)cc2)nnc1SCC(=O)Nc1cc(F)ccc1C | 28.2 µM (active) | –
Cc1ccc(NC(=O)CSc2nnc(-c3ccncc3)o2)cc1 | inactive | –
N[C@@H](Cc1ccnnc1)C(=O)O | – | 35.8% [at 11.4 µM]
CN(C)C(=N)N=C(N)N | inactive | –

SMILES | AC50 | activity, negative = inhibition
COC(=O)CC1C(=O)NCCN1C(=O)Nc1ccc(Cl)cc1 (stereo not drawn) | inactive | –
CCCC(CCC)C(=O)NNc1cc(=O)c2c(=O)n(C)c(=O)n(C)c2[nH]1 | inactive | –
CO[C@@H]1COC(=O)CC=C[C@@H](C)[C@@H]2C=C[C@H](O)[C@@H](COC(=O)C/C=C\[C@H]1C)O2 | – | -32.3% [at 11.4 µM]
COCC(=O)N1CCC2(CC1)CCN(C(=O)Nc1ccc(OC)cc1)CC2 | inactive | –
Cc1nn(C(C)C(=O)N2CCc3ccccc32)c(C)c1[N+](=O)[O-] (stereo not drawn) | 11.2 µM (active) | –
C[C@]1(C2CCCC2)Cc2cc(OCC(=O)O)c(Cl)c(Cl)c2C1=O | inactive | –
C=CCNS(=O)(=O)c1cccc2cc(C(=O)O)c(O)cc12 | inactive | –
Cc1ccc(C)c(OCCCC(C)(C)C(=O)O)c1 | inactive | –
CS(=O)(=O)Nc1cccc(-c2cncnc2NCc2cccnc2)c1 | 3.16 µM (active) | –
CCN1C/C(=C\c2cccc(C)c2)c2nc3ccccc3c(C(=O)O)c2C1 | inactive | –
CCNC(=O)NC(=O)CSc1nc2ccccc2n1CC(C)C | 5.62 µM (active) | –
CCCN[C@@H](C)C(=O)Nc1c(C)csc1C(=O)OC | inactive | –
O=C(Nc1ccc2c(c1)OCCO2)c1cc2sccc2n1Cc1ccc(F)cc1 | 1 µM (active) | –
CCCC[C@@H]1C[C@H]1C(NC(=O)c1ccccc1)c1ccccc1 (stereo partly drawn) | 0.398 µM (active) | –
COc1ccc(CCNC(=O)Cn2c(=O)oc3ccccc32)cc1OC | inactive | –
N#Cc1cccc(-c2nc(Nc3ccccc3)c3ccccc3n2)c1 | inactive | –
CC(C)Nc1nc(Oc2ccc(Cl)cc2)cc(C(F)(F)F)n1 | 10 µM (active) | –
COc1cc(/C=N/O)cc(Br)c1OCc1cccc(Cl)c1 | 2 µM (active) | –
CCc1ccc(N2C(=O)c3ccc4c5c(ccc(c35)C2=O)CC4)cc1 | 3.16 µM (active) | –
O=C(COc1ccccc1Cl)Nc1cc(Cl)ccc1Oc1ccccc1 | 1 µM (active) | –
CO[C@H]1COC(=O)CCC[C@@H](C)[C@H](OC)COC(=O)[C@H]2CCCN2C(=O)C/C=C\[C@@H]1C | – | -20.1% [at 11.4 µM]
CCn1nccc1C(=O)Nc1nc2ccccc2n1CCN1CCCCC1 | inactive | –
COc1ccc2c(c1)C(c1ccc([N+](=O)[O-])cc1)=NNC(c1ccco1)=N2 | 7.08 µM (active) | –
C[C@@]1(C(NC(=O)Cc2ccccc2)c2ccc(-c3ccccc3)cc2)C[C@H]1C1CCCCC1 (stereo partly drawn) | inactive | –
